High-throughput results: PubChem, several laboratories
Compounds with a hit are over-represented: about 3.6% of the library has one in this group of screens.
Anthrax LF prot = inhibitors of Bacillus anthracis lethal factor protease | P15917 | multiplex microsphere protease cleavage assay, LF | inhibition, % at 10 µM | 360,000 compounds, 0.12% hits
Target sequence (P15917 whole entry, looked up): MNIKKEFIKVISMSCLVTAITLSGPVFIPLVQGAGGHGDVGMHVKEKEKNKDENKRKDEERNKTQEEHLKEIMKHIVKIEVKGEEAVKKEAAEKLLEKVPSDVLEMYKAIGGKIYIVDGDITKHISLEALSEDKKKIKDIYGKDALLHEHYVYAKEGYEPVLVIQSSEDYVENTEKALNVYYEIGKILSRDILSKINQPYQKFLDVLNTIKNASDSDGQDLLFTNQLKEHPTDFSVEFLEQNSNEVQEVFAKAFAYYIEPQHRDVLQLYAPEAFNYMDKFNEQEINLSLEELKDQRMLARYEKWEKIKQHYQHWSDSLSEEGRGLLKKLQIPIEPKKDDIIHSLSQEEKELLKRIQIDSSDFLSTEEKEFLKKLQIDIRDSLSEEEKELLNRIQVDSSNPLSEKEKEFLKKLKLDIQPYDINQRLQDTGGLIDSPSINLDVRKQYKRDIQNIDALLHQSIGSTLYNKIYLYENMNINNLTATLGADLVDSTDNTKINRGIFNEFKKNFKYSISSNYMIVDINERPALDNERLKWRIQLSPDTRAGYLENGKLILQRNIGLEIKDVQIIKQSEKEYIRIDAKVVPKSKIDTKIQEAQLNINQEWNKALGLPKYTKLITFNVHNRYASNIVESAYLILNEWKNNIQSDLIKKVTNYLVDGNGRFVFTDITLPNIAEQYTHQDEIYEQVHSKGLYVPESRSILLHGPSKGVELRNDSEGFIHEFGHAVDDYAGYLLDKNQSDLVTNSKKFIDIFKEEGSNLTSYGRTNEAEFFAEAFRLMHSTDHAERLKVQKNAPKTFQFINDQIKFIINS
SARS 3CLpro inh = SARS-CoV 3CLpro protease inhibition | inhibition, % at 6 µM | recombinant SARS-CoV 3CLpro, quenched FRET peptide cleavage | 290,000 compounds, 0.14% hits; in the data active = inhibition above about 12%
BoNT-A LC inh2 = inhibitors of Botulinum neurotoxin A light chain protease | multiplex microsphere protease substrate cleavage, flow cytometry | inhibition, % at 10 µM | 360,000 compounds, 0.17% hits
Bead autofluor = flagged as autofluorescent in microsphere protease counterscreen. compound autofluorescence counterscreen, microsphere flow cytometry; hits give high values. fluorescence intensity (concentration not given with the values). 360,000 compounds, 3.1% hits; in the data active = fluorescence intensity above about 16000; inconclusive = no clear call, values can overlap the other calls
BoNT-F LC inh = inhibitors of Botulinum neurotoxin F light chain protease; Multiplex microsphere protease cleavage assay, flow cytometry; inhibition, % at 10 µM; 360,000 compounds, 0.22% hits; in the data active = inhibition above about 35%, passing the limit was not always enough; inconclusive = no clear call, values can overlap the other calls
BJeLR lethal = BJeLR cell viability loss; 300,000 compounds, 0.17% hits; AID 1554; BJeLR (HRASV12) viability, CellTiter-Glo ATP luminescence, 48 h; inhibition, % (test concentration not listed); in the data active = inhibition above about 50%; inconclusive = no clear call, values can overlap the other calls
Each line names hits and unclear results; the compound was inactive in the other large screens. Cut-off read from the data, not from the text of the source, unless noted: active = inhibition above about 30%; inconclusive = no clear call, values can overlap the other calls; inactive = below that.

O=C(COC(=O)c1nc(Cl)ccc1Cl)NCc1cccs1	none (no result: SARS 3CLpro inh)
Cc1ccccc1Cn1nc(C)c(NC(=O)c2noc3c2CC(C(C)(C)C)CC3)c1C (stereo unspecified)	none
O=c1[nH]c(=O)n(C2OC(CO)C(O)C2O)cc1N1CCOCC1 (stereo unspecified)	none (no result: SARS 3CLpro inh, BJeLR lethal)
CCn1c(SCC(=O)C(C)(C)C)nnc1-c1ccccn1	none
COc1ccc(Cl)cc1NC(=O)Nn1cnnc1	Bead autofluor 16503
CC1CCC/C(=N\NC(=S)NCc2ccccc2)C1 (stereo unspecified)	none
O=C(NC1CCCCC1)n1c(=O)oc2ccc(Cl)cc21	Bead autofluor 23566
CCC(=O)Oc1ccc2c(=O)c(-c3ccc4ccccc4n3)c(CC)oc2c1C	none
COc1ccc(NC(=O)c2oc3ccccc3c2NC(=O)C2CC2)c(OC)c1	none
CN(C(=S)NC1CCCCC1)C1(c2ccccc2Cl)CCCCC1=O (stereo unspecified)	none
CCOc1cc2[nH]c(=S)n(C(C)C)c(=O)c2cc1OCC	Bead autofluor 21566
Cc1c(C(=O)N2CCC3(CC2)OCCO3)oc2ccccc12	Bead autofluor 18025
CC(C)n1c(=S)[nH]c2ccccc2c1=O	none
CC(=O)N1N=C2c3ccccc3CCC2C1c1cccs1 (stereo unspecified)	none
O=C1c2ccccc2C(=O)N1CCCn1ccnc1	BoNT-F LC inh inconclusive
CCCN(CCC)CCSc1nc(O)c(C(C)C)c(=O)[nH]1	BoNT-A LC inh2 inconclusive, Bead autofluor 18038
COc1ccc(CN2C[C@@H](CO)O[C@@H](n3cnc4c(NCCO)ncnc43)C2)cc1	none (no result: SARS 3CLpro inh, BJeLR lethal)
CCN(CC)c1ccc(/C=N/NC(=O)c2ccc([N+](=O)[O-])cc2)cc1	none
CCOC(=O)c1ccc(O)c(-n2cc3c(c2-c2ccccc2)c(=O)n(C)c(=O)n3C)c1	none (no result: SARS 3CLpro inh, BJeLR lethal)
CC(C)(C)c1ccc(C(=O)NCC(=O)OCC(=O)Nc2ccc3c(c2)OCCO3)cc1	none (no result: BJeLR lethal)
CC(C)=CC1C(C(=O)Nc2ccc(Br)cn2)C1(C)C (stereo unspecified)	none
CC1=CC(C)(C)N(S(=O)(=O)c2ccc(C)cc2)c2cc(C)ccc21	BJeLR lethal 55
COc1ccc(OC)c(N(CC(=O)N2CCC(C)CC2)S(=O)(=O)c2ccccc2)c1	BoNT-A LC inh2 inconclusive, Bead autofluor 20367
Cc1ccccc1Cn1ccc(-c2ccc3c(c2)OCO3)n1	BoNT-A LC inh2 inconclusive, Bead autofluor 20609
O=C(CSc1ccc2c(c1)OCCO2)Nc1ncccc1O	Anthrax LF prot inconclusive, BoNT-A LC inh2 inconclusive, Bead autofluor inconclusive, BoNT-F LC inh inconclusive (no result: SARS 3CLpro inh)
Cc1ccc(OC(=O)NC2CCS(=O)(=O)C2)cc1C (stereo unspecified)	Bead autofluor 23723
O=C(Nc1ccccc1)N1CCCC1	Bead autofluor 23605
Cc1nnc(SCC(=O)Nc2ccc3c(c2)OCCO3)s1	Bead autofluor 21759
COc1cc(NC(=O)Cn2c(-c3cncs3)nc3ccccc32)cc(OC)c1OC	BoNT-A LC inh2 inconclusive, Bead autofluor 21248
CCOCC(=O)Nc1c(C(=O)Nc2ccc(OC)cc2OC)oc2ccccc12	BoNT-A LC inh2 inconclusive, Bead autofluor 24944
CCCCSc1nsc(NC(C)=O)n1	Bead autofluor 22275
COc1cccc(CN(C)C(=O)c2cccc(OC3CCN(C4CCCC4)CC3)c2)c1	none
CC(=O)Nc1ccnn1C1CCN(C(=O)c2cccc(C)c2C)CC1	none
CC(NC(=O)c1cccc(Cn2cc([N+](=O)[O-])cn2)c1)c1ccc(C(C)(C)C)cc1 (stereo unspecified)	Bead autofluor 19892
Cc1ccc(S(=O)(=O)c2c(N)n(NC(=O)c3ccccc3C)c3nc4ccccc4nc23)cc1	Bead autofluor 22674
CC(=O)N1CCN(Cc2nc3cc(NC(=O)C4CCCCC4)ccc3n2C)CC1	BoNT-A LC inh2 inconclusive, Bead autofluor 20181
O=C(NCc1ccccc1)C(c1cccs1)N(C(=O)c1csnn1)C1CC1 (stereo unspecified)	Bead autofluor 21285
COc1cc([C@@H]2c3cc4c(cc3[C@@H](NC3CCN(Cc5ccccc5)CC3)[C@H]3COC(=O)[C@H]23)OCO4)cc(OC)c1O	BJeLR lethal 86 (no result: Anthrax LF prot, SARS 3CLpro inh, BoNT-A LC inh2, Bead autofluor, BoNT-F LC inh)
O=C(NCc1ccc(F)cc1)c1noc2c1CCCC2	Bead autofluor 19451
Nc1nc(-c2cc3ccccc3o2)cs1	none
CC1(C)CC(=O)C=C(Nc2ccccn2)C1	BoNT-A LC inh2 inconclusive, Bead autofluor 21302
O=C(NCCc1ccccc1)C(c1cccs1)N(C(=O)CCl)c1ccc(Cl)cc1 (stereo unspecified)	BJeLR lethal 117
OC(c1ccccn1)C(O)c1ccccn1 (stereo unspecified)	none (no result: SARS 3CLpro inh, BJeLR lethal)
C/C(Cn1nnc([N+](=O)[O-])n1)=N\NC(=O)c1cccc(Cl)c1	none
CCC(=O)Nc1ccc(S(=O)(=O)Nc2nccs2)cc1	none
CCOC(=O)Cc1nnc(NC(=O)C2CCCCC2)s1	none
CC(C)c1cccc(C(C)C)c1NC(=O)c1ccccc1	none
COC(=O)C1CCN(C(=O)c2ccc(Cl)c(S(=O)(=O)NCc3cccnc3)c2)CC1	BoNT-A LC inh2 inconclusive, Bead autofluor 23363 (no result: BJeLR lethal)
CCCC(=O)Nc1cc(-c2cn3cccnc3n2)ccc1OC	Bead autofluor 18918
CN(C(=S)Nc1ccccc1F)C1(c2ccccc2Cl)CCCCC1=O (stereo unspecified)	Bead autofluor 20195
Cc1ccccc1C(=O)N1CCC(C(=O)OCc2ccccc2Cl)CC1	none (no result: SARS 3CLpro inh, BJeLR lethal)
O=C(CCC1COc2ccccc2O1)NC1CCCCC1 (stereo unspecified)	Bead autofluor 23549
O=C(NCCCNC(=O)c1ccc(F)cc1)c1ccc(F)cc1	BoNT-F LC inh 57.0
CCN(C(=O)COc1cc(=O)n(CC)c2ccccc12)c1cccc(Cl)c1	Bead autofluor 20694
CCOc1ccc(-n2cnnn2)cc1S(=O)(=O)NCc1ccccc1	none
COC(=O)c1cc(OC)c(OC)cc1NC(=O)CSc1nnc(-c2cccnc2)n1C	Bead autofluor 20945
CCOc1ccccc1N(C(=O)c1snc(C(N)=O)c1N)C(C(=O)NCCC(C)C)c1ccco1 (stereo unspecified)	none
COc1cccc(CC(C(=O)Nc2cc(C)ccc2C)c2nn[nH]n2)c1OC (stereo unspecified)	Bead autofluor 22565
CNC(=O)CSc1nnc(COc2ccc(Cl)cc2)n1CCOC	Bead autofluor 22197
